DT40 TDP1 CPT = DT40-hTDP1 cell growth loss with CPT | chicken DT40 Tdp1-/-;hTDP1 cells + 20 nM CPT, ATP luminescence, 48 h | Potency, µM (highest dose often 46.2 µM), without a hit: at the top dose activity change, negative = growth inhibition, usual class: inhibitors | 420,000 tested, 12% active; also: potency is read from the fitted curve at half-maximal effect; % is scaled to controls: 0 for no effect and ±100 for the full control effect; nearly all actives have a fitted effect of over 55% in size
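Chicken DT40 Tdp1-/- cells stably complemented with human TDP1 were seeded at 400 cells/well in medium containing 20 nM camptothecin, exposed to pin-transferred compounds, and grown at 37 °C for at least 48 hr. Viability was read as ATP luminescence.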
IL-1B inflam inh = blocks inflammasome-driven IL-1 beta release; activity change, % at 57.5 µM; THP-1 LPS/ATP IL-1B secretion, AlphaLISA, 16 h; stronger effect = lower value; 360,000 tested, 4.7% active; in the data active = activity change below about -50%; inconclusive = mostly about -30% to -49%; also: % is scaled to controls: 0 for no effect and ±100 for the full control effect
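Secreted IL-1B measured by AlphaLISA bead assay after 16 h compound exposure of THP-1 cells; compounds (final up to 57.5 uM) added 1 h before LPS (250 ng/mL) and ATP (1.25 mM) stimulation; lower signal means less secretion.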
DT40 TDP1 no CPT = qHTS for Inhibitors of human tyrosyl-DNA phosphodiesterase 1 (TDP1): qHTS in cells in absence of CPT; DT40 Tdp1-/- hTDP1 cells, no CPT, ATP luminescence, 48 h; Potency, µM (titrated, usually from 46.2 µM), inactives show top-dose activity change, negative = growth inhibition, usual class: inhibitors; 420,000 tested, 15% active; AID 686978, 2013; also: potency is read from the fitted curve at half-maximal effect; % is scaled to controls: 0 for no effect and ±100 for the full control effect; nearly all actives have a fitted effect of over 55% in size
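Camptothecin absent (DMSO only). Human TDP1-complemented DT40 knockout cells, 400 cells/well, 37 °C for minimum 48 hr; ATP measured via CellTiter-Glo, 30 min dark incubation, luminescence.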
DRD3 antagonist = antagonists of human D3 dopamine receptor; D3R cells, DiscoveRx beta-arrestin luminescence, antagonist mode; stronger effect = lower value; P35462; AID 652054; 360,000 tested, 2.5% active; max response, negative = inhibition, %; in the data active = max response below about -50%; inconclusive = no clear call, values can overlap the other calls; also: % is scaled to controls: 0 for no effect and ±100 for the full control effect
Target sequence (P35462 whole entry, looked up): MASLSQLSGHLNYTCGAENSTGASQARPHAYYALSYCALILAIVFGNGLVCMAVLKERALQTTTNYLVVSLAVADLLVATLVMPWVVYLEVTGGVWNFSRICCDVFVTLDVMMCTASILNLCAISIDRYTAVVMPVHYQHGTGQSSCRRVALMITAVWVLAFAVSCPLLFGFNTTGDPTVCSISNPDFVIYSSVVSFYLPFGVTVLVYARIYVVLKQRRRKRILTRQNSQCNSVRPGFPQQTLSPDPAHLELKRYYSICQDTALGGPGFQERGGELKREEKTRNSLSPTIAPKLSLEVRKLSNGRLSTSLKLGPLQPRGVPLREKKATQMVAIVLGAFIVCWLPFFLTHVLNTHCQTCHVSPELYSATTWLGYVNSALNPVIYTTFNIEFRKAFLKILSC
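Cells expressing the human receptor were seeded at 1500 cells/well, incubated overnight at 37 degrees C in 5% CO2, then exposed to library compounds with dopamine controls for 90 minutes at 37 degrees C before luminescent detection.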
D3 ag = activates the human D3 dopamine receptor | P35462 | D3R DiscoveRx beta-arrestin cells, luminescence, 90 min | max activation, % | 410,000 tested, 0.58% active | AID 652048; in the data active = max activation above about 30%; also: 0% is about no effect
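Agonist mode: compounds and dopamine controls were applied to plated cells for 90 min at 37 degrees C after an overnight attachment at 1500 cells/well. Luminescent read-out followed 30 - 60 minutes at room temperature with DiscoveRx detection reagent.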
ClpP mod = qHTS Assay for Activators of ClpP | 340,000 tested, 1.9% active | Potency, µM (highest dose often 57.5 µM), for the others: at the top dose activity change, negative = active | purified B. subtilis ClpP, FRET peptide cleavage, 20 min; active = well fitted falling curve with a large enough effect; inconclusive = small, poorly fitted or top-dose-only effect; inactive = no such curve, though single readings can be large or run the other way; also: potency is read from the fitted curve at half-maximal effect; the source files actives as falling curves though it sought activators and does not explain the sign; nearly all actives have a fitted effect of over 65% in size
Target sequence (P80244 whole entry, looked up): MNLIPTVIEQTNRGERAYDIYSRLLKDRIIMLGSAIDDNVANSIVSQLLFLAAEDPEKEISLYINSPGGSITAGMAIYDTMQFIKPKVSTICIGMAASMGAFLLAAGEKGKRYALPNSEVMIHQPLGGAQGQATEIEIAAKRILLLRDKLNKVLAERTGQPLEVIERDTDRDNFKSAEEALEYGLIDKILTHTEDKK
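Buffer: 100 mM Tris/HCl pH8, 100 mM KCl, 0.05% low protease BSA, 2.5% glycerol, 0.01% Tween-20. ClpP 10 microg/mL final; 20 min RT; delta FRET normalized to ADEP and DMSO controls.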
* = called active by the depositor; ? = inconclusive; . = not tested or not shown; ! = not confirmed by another sample; [ ] = dose if it differs, or a comment. Compounds with a hit are over-represented: about 21% of the library has one in this group of screens. Unless noted, calls follow the shape of the dose curve; as a rule, active = well fitted inhibition curve with a large enough effect; inconclusive = small, poorly fitted or top-dose-only effect; inactive = flat fitted curve, though single readings scatter.

SMILES | DT40 TDP1 CPT | IL-1B inflam inh | DT40 TDP1 no CPT | DRD3 antagonist | D3 ag | ClpP mod
Cc1ccc(N2CC(C(=O)Nc3ccc(Cl)cc3Cl)CC2=O)cc1 (stereo not drawn) | -6% | . | -14% | . | 4 | -1%
Cc1ccccc1OCCCSc1nc2ccccc2[nH]1 | ? | -81* | 16µM* | 3 | 3 | 1%
O=C(CNC(=O)c1cccs1)c1ccc(Br)cc1 | 7% | -16 | -14% | 2 | 9 | .
COCCN(CCOC)S(=O)(=O)c1ccc(C(=O)Nc2ccc([N+](=O)[O-])cc2OC)cc1 | -7% | 13 | -2% | 16 | 4 | .
CCC1CN(CCNC(=O)c2scc3c2OCCO3)Cc2cc(OC)ccc2O1 (stereo not drawn) | 5%[9.04 µM] | . | ? | . | . | .
COc1ccc(Cn2ccc3nc(C)c(C(=O)N4CCN(c5ccc(OC)cc5)CC4)cc3c2=O)cc1 | 23µM* | . | 23µM* | . | 2 | -2%
COc1cc(/C=C2\C(=O)N(c3ccccc3)N=C2C)ccc1Oc1ccc([N+](=O)[O-])cc1[N+](=O)[O-] | 16µM* | ? | 18µM* | ? | -9 | -4%
CCOCCCn1c(C)nc2c[n+](CC(=O)c3ccc4ccccc4c3)cc(Br)c21 | 2.3µM* | -58* | 2.6µM* | -18 | -35 | -1%
COc1cccc2sc(NC(=O)CS(=O)(=O)c3ccc(C)cc3)nc12 | 1% | . | -18% | . | 1 | -5%
Cc1nn(-c2cccc(Cl)c2)c2nc(C(F)(F)F)[nH]c(=O)c12 | ? | 3 | 29µM* | 34 | 6 | -8%
COc1ccc(C(=O)O)cc1S(=O)(=O)NCc1ccncc1 | 16% | 3 | 17% | -17 | 10 | .
CCOc1ccc(NS(=O)(=O)c2ccc(C(=O)NCCCN3CCCC3=O)cc2)cc1 | ? | 2 | 18µM* | 8 | 3 | ?
COc1ccccc1NC(=O)COC(=O)c1c(NC(C)=O)sc(C)c1C | ? | 1 | 16µM* | 33 | 3 | -8%
COc1cc(C(=O)NCCCCCCNC(=O)c2cc(OC)c(OC)c(OC)c2)cc(OC)c1OC | 11% | 8 | 1% | 10 | -10 | 1%
CCOc1ccccc1NC(=O)CN1C(=O)COc2ccc(S(=O)(=O)Nc3ccccc3)cc21 | 16µM* | . | 18µM* | . | -13 | 1%
O=C(Nc1nc2ccccc2s1)c1cccc(S(=O)(=O)N2CCc3ccccc32)c1 | -23% | 25 | 10µM* | -3 | 21 | .
COc1cc([C@@H]2c3cc4c(cc3[C@@H](O[C@@H]3O[C@@H]5CO[C@@H](C)O[C@H]5[C@H](O)[C@H]3O)[C@H]3COC(=O)[C@H]23)OCO4)cc(OC)c1O | 0.16µM* | 37 | 0.16µM* | -21 | 0 | -1%
CCOc1ccccc1NC(=O)C(OC(=O)c1cnccn1)c1ccccc1 (stereo not drawn) | -13% | 2 | -15% | 29 | 2 | 0%
Cc1ccc(O)c(NC(=S)NC(=O)c2ccc(-c3ccc(Cl)cc3)o2)c1 | 23µM* | -5 | 26µM* | ? | -18 | -1%
CCOC(=O)c1[nH]c(C)c(CCC(=O)N2CCN(c3cc(C)ccc3C)CC2)c1C | ? | . | 23µM* | . | 2 | -2%
Cc1cc(Cl)ccc1NC(=O)CN1C(=O)CSc2ccc(S(=O)(=O)N(C)C)cc21 | ? | . | -28% | . | -5 | 0%
COc1ccc(Oc2ncc3nc(-c4ccccc4)c(=O)n(C4CC4)c3n2)cc1 | -1% | . | ? | . | . | .
CCOC(=O)c1c(/N=C/c2cc(OC)cc([N+](=O)[O-])c2O)sc(C)c1C | -1% | -8 | 2% | -71* | -16 | -2%
O=C(c1ccco1)N1CCC[C@@]2(CCN(Cc3ccccc3)C2)C1 | -2% | . | -11% | . | . | .
COc1cc(CNc2ccc3[nH]c(=O)[nH]c3c2)ccc1OCc1ccc(F)cc1 | ? | -7 | -23% | 12 | 5 | 1%
SMILES | DT40 TDP1 CPT | IL-1B inflam inh | DT40 TDP1 no CPT | DRD3 antagonist | D3 ag | ClpP mod
O=C(CSc1ccc(Cl)cc1)Nc1cccc(-c2nc3ccccc3[nH]2)c1 | 9.2µM* | -9 | 10µM* | ? | -1 | 13µM*
[O-][n+]1c2ccccc2c2n1CCN=C2c1ccc(Cl)cc1 | -12% | 15 | -22% | 15 | 0 | -1%
Cc1ccc2[nH]c(CNC(=O)c3ccccc3F)cc2c1 | 7% | -13 | -14% | ? | -1 | 0%
O=C(Nc1ccc(S(=O)(=O)NCC2CCCO2)cc1)c1cccc(F)c1 (stereo not drawn) | ? | 14 | ? | -1 | 9 | .
COc1ccc(/C=N\NC(=O)COc2ccccc2Cl)cc1Cn1nc(C)cc1C | ? | -2 | 23µM* | -8 | 0 | 0%
CC(C)CCCN1C(Nc2ccccc2)=NC[C@@H]1C | ? | 6 | -16% | -7 | 11 | 1%
COc1ccc(S(=O)(=O)N2CCN(CC(=O)Nc3c(C)n[nH]c3C)CC2)cc1OC | 10% | -3 | 2% | -9 | 0 | -1%
CC1(C)CC(C(=O)N2CCOc3ccc(CN4CCN(Cc5ccccn5)CC4)cc3C2)CCO1 (stereo not drawn) | 10% | . | 2% | . | . | .
COc1ccc(/C=C/c2c([N+](=O)[O-])c(=O)n(C)c(=O)n2C)c(OC)c1 | 12% | -28 | -26% | -14 | 3 | .
CC1C(=O)N(Cc2cn(CCC3OCCCO3)nn2)CCS(=O)(=O)N1Cc1ccc(-c2ccc(Cl)nc2)cc1 (stereo not drawn) | ? | 20 | ? | 5 | 1 | 0%
COc1ccc2[nH]c3c(c2c1)CCN1C(=O)C(CC(=O)NCCCN(C)C)C[C@H](C(=O)N2CCCCC2)[C@@]31C (stereo partly drawn) | -9% | -14 | -17% | 0 | -54 | -15%
CN(C)S(=O)(=O)c1ccc2c(c1)c(=O)c(C(=O)N1CCN(c3cccc(Cl)c3)CC1)cn2C | -20% | . | ? | . | -10 | 0%
Cn1c(=O)c2c(nc(CN3CCN(C(=O)c4ccco4)CC3)n2CCc2ccccc2)n(C)c1=O | -16% | 0 | ? | -4 | -3 | 1%
CC1=CC2=NC(=O)/C(=C\c3cc(C)n(-c4ccccc4F)c3C)C(=N)N2O1 | -17% | -22 | 29µM* | -29 | -17 | -2%
O=C(NC(c1ccc(-c2ccccc2)cc1)c1cnccn1)C1CCN(CCOc2ccc(F)cc2)CC1 (stereo not drawn) | ? | -54* | ? | -21 | -13 | 1%
CNC(=S)N=Nc1c(O)[nH]c2ccc(C(C)C)cc12 | ? | 0 | 18µM* | -14 | -13 | 3%
CCc1nnc(N/N=C/c2cccs2)n1N | 26µM* | 0 | ? | -16 | 1 | -2%
O=C(NCCOc1ccccc1F)c1cc([N+](=O)[O-])ccc1N1CCOCC1 | 5.2µM* | 14 | 3.7µM* | -14 | -5 | 2%

From PubChem
